# Counter-ions that a name gives are not always drawn. ± gives the standard deviation.
# System: THP-1 macrophages infected with Mycobacterium tuberculosis H37Rv
# Experiment: intracellular M.tb growth inhibition relative to DMSO (0) and 4 uM bedaquiline (100); higher = stronger inhibition of intracellular bacterial growth
# Conditions: 10 µM; 4 days
# Experimental: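 OICR kinase inhibitor library screened in duplicate at 10 uM against THP-1 macrophages (PMA-differentiated) infected with M. tuberculosis H37Rv-pTEC27 (tdTomato RFP), 4 days at 37 C. Rows with complete host cell loss (placeholder inhibition 0, cell loss 100) were removed.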
row,Compound,intracellular M.tb growth inhibition [%]
1,C/C(=N\N=C(N)N)c1ccc(NC(=O)Nc2ccc(/C(C)=N/N=C(N)N)cc2)cc1,63.3 ± 10
2,CC(C)c1cc(/C=C(\C#N)C(=O)NCCCc2ccccc2)cc(C(C)C)c1O [Tyrphostin SU 1498],50.29 ± 0.083
3,Oc1ccc(-c2nc(-c3ccc(F)cc3)c(-c3ccncc3)[nH]2)cc1,8.19 ± 7.9
4,S=C(NCc1ccc2c(c1)OCO2)N1CCN(c2ncnc3c2oc2ccccc23)CC1,-35.5 ± 71
5,CO[C@@H](C(=O)N1Cc2[nH]nc(NC(=O)c3ccc(N4CCN(C)CC4)cc3)c2C1)c1ccccc1,-228 ± 250
6,N#C/C(=C\c1ccc(O)c(O)c1)C(=O)NCc1ccccc1,9.47 ± 28
7,O=C(Nc1cc(Cl)cc2c1[nH]c1cnccc12)c1cccnc1 [PS1145 dihydrochloride],-10.6 ± 33
8,COc1cc2ncn(-c3cc(OCc4ccccc4C(F)(F)F)c(C(N)=O)s3)c2cc1OC,38.7 ± 14
9,Nc1nc(OCC2CCCCC2)c2[nH]cnc2n1,-15.1 ± 19
10,CN(C)CCOc1ccc(-c2nc(-c3ccncc3)c(-c3ccc4c(c3)CC/C4=N\O)[nH]2)cc1,35.2 ± 75
11,Cc1[nH]c(/C=C2\C(=O)Nc3ccc(S(=O)(=O)N(C)c4cccc(Cl)c4)cc32)c(C)c1C(=O)N1CCN(C)CC1,41.9 ± 66
12,N#CC[C@H](C1CCCC1)n1cc(-c2ncnc3[nH]ccc23)cn1,-157 ± 220
13,CC#CC(=O)Nc1cc2c(Nc3ccc(F)c(Cl)c3)ncnc2cn1,-68.3 ± 97
14,O=C1NCCCc2c1oc1ccc(O)cc21,11 ± 28
15,Nc1ncnc2c1c(-c1cccc(OCc3ccccc3)c1)cn2C1CC(CN2CCC2)C1 (stereo unspecified),-22.8 ± 12
16,O=C(C=Cc1ccccc1)NC(NC(=S)Nc1ccc(Cl)cc1)C(Cl)(Cl)Cl (stereo unspecified),12.9 ± 18
17,N#Cc1c(NC(=O)c2cccc3ccccc23)sc2c1CCCC2,-226 ± 330
18,CCCOc1ccc(/C=C2/SC(=O)NC2=O)cc1 [PIM1/2 Kinase Inhibitor VI],24.9 ± 13

row,Compound,intracellular M.tb growth inhibition [%]
1,Cc1[nH]c(/C=C2\C(=O)Nc3ccccc32)c(C)c1CCC(=O)O,6.44 ± 30
2,N#C/C(=C(/N)Sc1ccc(N)cc1)c1ccccc1C(F)(F)F,5.44 ± 36
3,NC(=O)c1ccc(-c2nc(-c3ccc4c(c3)OCCO4)c(-c3ccccn3)[nH]2)cc1,-106 ± 81
4,Cc1[nH]c(/C=C2\C(=O)Nc3cc(-c4ccccc4)ccc32)c(C)c1CCC(=O)O,-5.41 ± 25
5,COc1cc2ncc(-c3ccccc3)nc2cc1OC [Tyrphostin AG-1296],1.21 ± 2
6,C[C@@H](Oc1cc(-n2cnc3ccc(CN4CCN(C)CC4)cc32)sc1C(N)=O)c1ccccc1C(F)(F)F,-31.9 ± 42
7,COc1ccc2c3n(c(=NC(=O)c4cccnc4)nc2c1OC)CCN3,-0.0325 ± 8.7
8,C=CCn1c(=O)c2cnc(Nc3ccc(N4CCN(C)CC4)cc3)nc2n1-c1cccc(C(C)(C)O)n1,-188 ± 280
9,COc1cc(N2CCC(N3CCN(C)CC3)CC2)ccc1Nc1ncc(Cl)c(Nc2ccccc2S(=O)(=O)C(C)C)n1,-4.08 ± 19
10,N#C/C(=C\c1ccc(O)c(O)c1)C(=O)Nc1ccccc1,-35.4 ± 5.2
11,Cc1cc(Nc2nc(N[C@@H](C)c3ncc(F)cn3)ncc2Cl)[nH]n1,-234 ± 120
12,COc1cc(C[C@H]2C(=O)OC[C@@H]2Cc2ccc(OC)c(OC)c2)ccc1O [Arctigenin],46 ± 8.1
13,Cc1c[nH]c(/C=C2\C(=O)Nc3ccccc32)c1CCC(=O)O,27.3 ± 23
14,CC(C)N(CCC(=O)c1ccc2ccccc2c1)Cc1ccccc1,22.8 ± 6.8
15,CC[C@@H]1/C=C(\C)C[C@H](C)C[C@H](OC)[C@H]2O[C@@](O)(C(=O)C(=O)N3CCCC[C@H]3C(=O)O[C@H](/C(C)=C/[C@@H]3CC[C@H](Cl)[C@H](OC)C3)[C@H](C)[C@@H](O)CC1=O)[C@H](C)C[C@@H]2OC [Pimecrolimus],45.4 ± 4.6
16,O=c1cc(N2CCOCC2)oc2c1ccc1ccccc12,19.8 ± 4.3
17,NC(=O)c1sc2c([N+](=O)[O-])cc(C(F)(F)F)cc2[n+]1[O-] [Cyclapolin 9],-65.9 ± 140
18,COc1cc(Nc2ncc(F)c(Nc3ccc4c(n3)NC(=O)C(C)(C)O4)n2)cc(OC)c1OC,-164 ± 230

# Reference: the supplement of paper PMC7530171
